PubChem BioAssay AID1159580 (chemical genetic matrix, 2015)
Out of some 5,500 compounds screened, about 2,000 (36%) were called active. Another 18% or so got no clear call; they are omitted. Cut-off read from the data, not from the text of the source: active = normalized growth mostly below about 0.91 (no sharp cut-off); inconclusive = no clear call, values can overlap the other calls; inactive = mostly above about 0.92. This is one part of the list.

Experiment: chemical genetic growth profiling, strain panel (AID 1159580);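 note: tested at 20 µM; growth read once vehicle control cultures reached saturation at 30 °C; 1 = growth at the plate median or of vehicle wells; lower values mean less growth of the strain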
Conditions: S. cerevisiae deletion strains, growth OD
[1] = locus YCL061C, strain MRC1, active compounds read low
[2] = locus YHR030C, strain SLT2, active compounds read low
[3] = locus YJL187C, strain SWE1, active compounds read low

Measured: normalized growth

Cc1onc(-c2ccccc2Cl)c1C(=O)N1CCCN2C(=O)c3ccccc3C21 (centres undefined)
inactive: locus YAL013W, strain DEP1, active compounds read low 1 | locus YBR229C, strain ROT2, active compounds read low 0.989 | [1] 0.985 | locus YDL101C, strain DUN1, active compounds read low 0.963 | locus YDR150W, strain NUM1, active compounds read low 0.971 | locus YEL061C, strain CIN8, active compounds read low 1.01 | locus YGR078C, strain PAC10, active compounds read low 0.994 | [2] 0.942 | locus YHR087W, strain rtc3, active compounds read low 0.987 | [3] 1.01 | locus YJR043C, strain POL32, active compounds read low 0.968 | locus YJR075W, strain HOC1, active compounds read low 1.03 | locus YKL190W, strain CNB1, active compounds read low 1 | locus YLR039C, strain RIC1, active compounds read low 0.995 | locus YLR058C, strain SHM2 (second series), active compounds read low 0.985 | locus YLR085C, strain ARP6, active compounds read low 1.01 | locus YLR262C, strain YPT6, active compounds read low 0.995 | locus YML094W, strain GIM5, active compounds read low 1 | locus YMR219W, strain ESC1, active compounds read low 1.01 | locus YMR263W, strain SAP30, active compounds read low 0.999 | locus YMR307W, strain GAS1, active compounds read low 0.992 | locus YNL128W, strain TEP1, active compounds read low 0.991 | locus YNL153C, strain GIM3, active compounds read low 0.972 | locus YNL298W, strain CLA4 (second series), active compounds read low 0.998 | locus YNL322C, strain KRE1, active compounds read low 1 | locus YNR030W, strain Alg12, active compounds read low 0.993 | locus YPL055C, strain LGE1, active compounds read low 1.01 | locus YPL241C, strain CIN2, active compounds read low 0.987 | locus YPR135W, strain CTF4, active compounds read low 0.931

CCCCC(=O)O[C@]1(C(=O)CO)CCC2C3CCC4=CC(=O)CC[C@]4(C)C3[C@@H](O)C[C@@]21C (some centres undefined)
inactive: locus YAL021C, strain ccr4, active compounds read low 0.974 | locus YAL026C, strain drs2, active compounds read low 0.982 | locus YAL030W, strain snc1, active compounds read low 0.976 | locus YBL061C, strain skt5, active compounds read low 0.988 | locus YBR009C, strain hhf1, active compounds read low 0.985 | locus YBR023C, strain chs3, active compounds read low 0.987 | locus YBR171W, strain sec66, active compounds read low 0.976 | locus YBR231C, strain swc5, active compounds read low 0.979 | locus YBR279W, strain paf1, active compounds read low 0.989 | locus YCL011C, strain gbp2, active compounds read low 0.963 | locus YCL016C, strain dcc1, active compounds read low 0.981 | [1] 0.983 | locus YCL069W, strain vba3, active compounds read low 0.985 | locus YCR088W, strain abp1, active compounds read low 0.991 | locus YDL005C, strain med2, active compounds read low 0.979 | locus YDL040C, strain nat1, active compounds read low 0.981 | locus YDR001C, strain nth1, active compounds read low 0.987 | locus YDR069C, strain doa4, active compounds read low 0.973 | locus YDR137W, strain rgp1, active compounds read low 0.939 | locus YDR159W, strain sac3, active compounds read low 0.97 | locus YDR195W, strain ref2 0.933 | locus YDR297W, strain sur2, active compounds read low 0.981 | locus YDR334W, strain swr1, active compounds read low 0.947 | locus YDR335W, strain msn5, active compounds read low 0.975 | locus YDR392W, strain spt3, active compounds read low 0.968 | locus YEL003W, strain gim4, active compounds read low 0.997 | locus YEL037C, strain rad23, active compounds read low 0.97 | locus YEL061C, strain CIN8 (second series), active compounds read low 0.98 | locus YER015W, strain faa2, active compounds read low 0.972 | locus YER016W, strain bim1, active compounds read low 0.974 | locus YER111C, strain swi4, active compounds read low 0.981 | locus YER155C, strain BEM2 (second series), active compounds read low 0.981 | locus YFR010W, strain ubp6, active compounds read low 0.957 | locus YGL167C, strain pmr1, active compounds read low 0.976 | locus YGL173C, strain kem1, active compounds read low 0.964 | locus YGL227W, strain vid30, active compounds read low 0.984 | locus YGL240W, strain doc1, active compounds read low 0.973 | locus YGL253W, strain hxk2, active compounds read low 0.976 | locus YHR013C, strain ard1, active compounds read low 0.972 | locus YHR027C, strain rpn1, active compounds read low 0.974 | [2] 0.987 | locus YHR079C, strain IRE1, active compounds read low 0.994 | locus YHR142W, strain chs7, active compounds read low 0.941 | locus YJL092W, strain hpr5, active compounds read low 0.984 | locus YJL095W, strain BCK1 (second series), active compounds read low 0.976 | locus YJL095W, strain BCK1, active compounds read low 0.998 | locus YJL115W, strain asf1, active compounds read low 0.952 | locus YJL129C, strain trk1, active compounds read low 0.954 | locus YJL154C, strain vps35, active compounds read low 0.982 | locus YJL164C, strain tpk1, active compounds read low 0.984 | locus YJL166W, strain qcr8, active compounds read low 0.985 | [3] 0.992 | locus YJR066W, strain TOR1, active compounds read low 0.943 | locus YKL160W, strain elf1, active compounds read low 0.983 | locus YKR026C, strain gcn3, active compounds read low 0.969 | locus YKR091W, strain srl3, active compounds read low 0.98 | locus YLL001W, strain dnm1, active compounds read low 0.96 | locus YLL026W, active compounds read low 0.975 | locus YLL041C, strain sdh2, active compounds read low 0.979 | locus YLR027C, strain aat2, active compounds read low 0.978 | locus YLR113W, strain HOG1, active compounds read low 0.986 | locus YLR221C, strain rsa3, active compounds read low 0.988 | locus YLR258W, strain gsy2, active compounds read low 0.989 | locus YLR262C, strain YPT6 (second series), active compounds read low 0.966 | locus YLR320W, strain mms22, active compounds read low 0.977 | locus YLR342W, strain FKS1, active compounds read low 0.981 | locus YLR357W, strain rsc2, active compounds read low 0.971 | locus YLR370C, strain arc18, active compounds read low 0.981 | locus YLR384C, strain iki3, active compounds read low 0.979 | locus YML120C, strain ndi1, active compounds read low 0.973 | locus YMR058W, strain fet3, active compounds read low 0.974 | locus YMR125W, strain sto1, active compounds read low 0.961 | locus YMR129W, active compounds read low 0.979 | locus YMR205C, strain PFK2, active compounds read low 0.997 | locus YMR231W, strain pep5, active compounds read low 0.98 | locus YNL071W, strain lat1, active compounds read low 0.979 | locus YNL183C, strain NPR1, active compounds read low 0.942 | locus YNL209W, strain ssb2, active compounds read low 0.98 | locus YNL248C, strain rpa49, active compounds read low 0.946 | locus YNL322C, strain KRE1 (second series), active compounds read low 0.959 | locus YNR049C, strain mso1, active compounds read low 0.98 | locus YOR001W, strain rrp6, active compounds read low 0.98 | locus YOR070C, strain gyp1, active compounds read low 0.994 | locus YOR080W, strain dia2, active compounds read low 0.975 | locus YOR083W, strain WHI5, active compounds read low 0.98 | locus YOR106W, strain vam3, active compounds read low 0.977 | locus YOR231W, strain MKK1, active compounds read low 0.976 | locus YOR265W, strain rbl2, active compounds read low 0.977 | locus YOR270C, strain vph1, active compounds read low 0.869 | locus YOR290C, strain snf2, active compounds read low 0.991 | locus YPL051W, strain arl3, active compounds read low 1 | locus YPL078C, strain atp4, active compounds read low 0.971 | locus YPL106C, strain sse1, active compounds read low 0.957 | locus YPL240C, strain hsp82, active compounds read low 0.972 | locus YPL256C, strain CLN2, active compounds read low 0.972
